Tg IFNy HTS – inhibitors of Toxoplasma gondii growth with IFN-gamma; Toxoplasma gondii growth in IFN-gamma-treated host cells; stronger effect = lower value; 69,000 tested, 3.8% active; activity change, negative = inhibition, % (no concentration beside the values); AID 1259416; in the data active means activity change below about -70%, passing the limit was not always enough;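 further: host cells are HeLa cells infected with Toxoplasma gondii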
An asterisk follows results filed as active; i = inactive; ! = repeats disagree. Only a selection was taken, and hits are over-represented in it overall.

SMILES	Tg IFNy HTS
Cc1oc(-c2ccccc2)nc1CN1C(=O)C(O)(c2cccc(F)c2)c2ccccc21 (stereo unspecified)	-105.1*
CCNC(=O)c1nc(Nc2ccc(C)cc2)c2ccccc2n1	-26.3
COc1ccc2nc(NC(=O)COc3cccc(C)c3)sc2c1	-2.0
CCN1c2ccccc2-n2cccc2C12CCN(C(=O)Nc1cccc(Cl)c1C)CC2	-38.5
CSc1cccc(NC(=O)Cn2c(=O)cc(-c3nc(C4CC4)no3)c3ccccc32)c1	-28.6
COc1ccc(-c2cc(F)ccc2C(C)=O)cn1	148.7
Cc1ccc(-c2nc(C)c(CCNS(=O)(=O)c3c(C)cc(C)cc3C)s2)cc1	-51.7
COc1ccc2[nH]c(=O)c(CN3C[C@H](O)[C@@H](N4CCN(C)CC4)C3)cc2c1	14.1
C=Cc1cccc(-c2nccn2CCCO)c1	4.3
CCn1c(C)nc2cc(NC(=O)c3cnc(N4CCOCC4)nc3)ccc21	-8.3
COc1ccc(CNC(=O)C2CCCN(Cc3nc(-c4cccc(C)c4)oc3C)C2)cc1 (stereo unspecified)	-82.6*
CCOc1ccc(-c2nc(Cn3nnc(C(=O)Nc4cc(C)ccc4C)c3C)c(C)o2)cc1	34.1
CCCNC(=O)N1CC2(CCN(S(=O)(=O)c3ccccc3)CC2)c2c(n(C)c3cc(OC)ccc23)[C@H]1CO	-57.7
CCc1ccc(CNC(=O)Cn2ncc3c(N4CCCCCC4)ncnc32)cc1	-91.6*
C[C@@H]1CCCCO[C@@H](CN(C)Cc2ccc(Cl)c(Cl)c2)[C@H](C)CN([C@@H](C)CO)C(=O)c2cc(NS(=O)(=O)c3cccs3)ccc2O1	-43.6
CC12CCC3c4ccc(OC(=O)c5ccccc5)cc4CCC3C1CCC2O (stereo unspecified)	-52.7
CC(C)CCN1C2(CCN(Cc3nccs3)C2)c2ccccc2S1(=O)=O (stereo unspecified)	-95.9*
Cc1cc(C)c(S(=O)(=O)NCCc2csc(-c3cccc(F)c3)n2)c(C)c1	61.0
Cc1oc2ncn3nc(C(C)NC(=O)CCc4ccccc4)nc3c2c1C (stereo unspecified)	11.5
Cc1ccc(NC(=O)CC(=O)N2CCN(Cc3ccc4c(c3)OCO4)C(=O)C2)cc1	-52.3
Cn1cnc(-c2nc(C(=O)NCCc3cccnc3)c3ccccn23)c1	5.0
CCOC(=O)c1[nH]c(C)c(S(=O)(=O)NC2CCCCNC2=O)c1C (stereo unspecified)	-95.1*
COCCN1C[C@@H](NC(=O)c2nccn2C)[C@@H]2OCCC[C@@H]21	i
COC(=O)c1ccc(CSc2ccccc2N)o1	69.5
C=CCn1c(=S)sc2c(C(C#N)C#N)ncnc21	-102.1*
SMILES	Tg IFNy HTS
CCCCOc1cc(C(F)(F)F)nc2ccc(CSc3nc4ccccc4[nH]3)cc12	-86.3*
C=C(C)COc1ccccc1C(=O)N1CCC2(CC1)CN(C)CCN2C	5.8
Cc1ccc(C2=NC(c3ccc(F)cc3)NC(c3ccccc3O)C2)cc1 (stereo unspecified)	-10.6
Cc1cccc(-c2nnc(-c3nc(NCCc4c(C)noc4C)c4ccccc4n3)o2)c1	-16.8
CN1CC[C@@]2(CN(Cc3nccs3)C[C@H]2c2ccccc2)C1=O	161.4
CCc1cnc(N2CCc3ncnc(-c4cnn(C)c4)c3CC2)nc1	1.7
O=C1c2ccccc2C(=O)N1CN1CCC(O)(c2ccc(Cl)cc2)CC1	25.2
O=C(c1csnn1)N1CC[C@@H](c2ccc3c(c2)OCO3)[C@H](O)C1	-5.4
COc1cc2ncc(-c3ccccc3)nc2cc1OC	-84.7*
CCCN(C)C[C@@H]1Oc2cc(/C=C/c3ccccc3)ccc2S(=O)(=O)N([C@H](C)CO)C[C@@H]1C	8.7
Cc1oc(C(C)C)cc1C(=O)N1CCC2(CN(C)C(=O)O2)C1 (stereo unspecified)	-2.4
COc1ccc(COc2ccc(Cc3cnc(N)nc3N)cc2OC)cc1	-77.3*
O=C(c1ccccc1)N1CC[C@@H]2Oc3ccccc3S(=O)(=O)N(CC3CC3)[C@@H]2CC1	-23.7
COc1cc2c(cc1OC)C(CC(=O)Nc1ccccc1)C(=O)NN=C2C (stereo unspecified)	75.1
Cc1cccc(CN2CCCC3(CCN(CC4CC4)CC3)C2=O)n1	55.7
O=C(CSc1cn[nH]n1)Nc1ccc(Cl)cc1	12.6
Cc1ccc(N2CCCC3(CCNC3=O)C2)nn1 (stereo unspecified)	-17.1
CC(c1ccc(-c2ccc3cc[nH]c(=O)c3c2)cc1)N1CCOCC1 (stereo unspecified)	142.8
C[C@@H]1CCCCO[C@H](CN(C)Cc2ccncc2)[C@H](C)CN([C@@H](C)CO)C(=O)c2cc(NS(=O)(=O)c3ccc(Cl)cc3)ccc2O1	32.4
CCc1nnc(NC(=O)c2ccc(S(=O)(=O)NCC(C)C)cc2)s1	-74.8*
CCOC(=O)c1ccc(Nc2nnc(-n3nc(C)cc3C)c3ccccc23)cc1	-84.5*
Cc1cccc(-c2nnn3c2COC(CNC(=O)[C@H]2CCCO2)C3)c1 (stereo partly specified)	-3.5
CN1[C@H]2CC[C@@H]1CN(C(=O)NCCc1ccccc1)CC2	1.0
CCN(C)c1ncc2c(c1C(=O)O)CCN(Cc1cnn(C)c1)C2	3.5
Cc1oncc1C(=O)N1CC2(CCN(C)C(C(=O)O)CO2)C1 (stereo unspecified)	2.5
SMILES	Tg IFNy HTS
O=C(Cc1ccc(Cl)cc1)N1CC2(CCN(Cc3ccccc3)CC2)C1	-3.7
CC(C)NC(=O)CN1C(=O)CCc2cc(S(=O)(=O)N3CCCCC3C)ccc21 (stereo unspecified)	36.0
COc1ccc(C(=O)N(Cc2ccccc2Cl)C2(C(=O)NCc3ccccc3)CCN(C(C)=O)CC2)cc1	15.0
C[C@@H]1CN([C@H](C)CO)C(=O)c2cc(NS(=O)(=O)c3cccs3)ccc2O[C@@H](C)CCCCO[C@H]1CN(C)Cc1ccc(Cl)c(Cl)c1	-66.8
Cc1ccc2c(n1)N(C)CCN(C(=O)N1CCOCC1)C2	3.5
Clc1ccc(/C=C/CNCCCSc2ncccn2)cc1	-38.5
COc1ccc(NC2CCCN(C(=O)CCn3c(C)cccc3=O)C2)cc1 (stereo unspecified)	3.5
O=C(NC1CC1)c1cn(C2CCN(C(=O)Cn3cccn3)CC2)nn1	5.6
COc1ccc(CCNc2cnn(-c3ccccc3)c(=O)c2Cl)cc1OC	-82.8*
Cn1cnc([N+](=O)[O-])c1Sc1ncnc2nc[nH]c12	-85.7*
CCn1c(C2CCN(C(=O)Cn3c(=O)oc4ccccc43)CC2)nn(C)c1=O	0.7
C=CCOc1ccccc1NC(=O)c1ccnc2ccc(Cl)cc12	-13.6
COCCN1C(=O)CCC12CCC(NCc1cnn(C)c1)CC2 (stereo unspecified)	0.7
NC(=S)NN=C1Cc2ccccc2C1	67.8
CC1(C(=O)N2CCCn3nnc(Cn4cccc4)c3C2)CC1	3.2
COc1cccc(C(N)c2ccccc2)c1 (stereo unspecified)	42.1
CCOC(CN1CCN(CC(C)C(=O)c2ccccc2)CC1)c1ccccc1 (stereo unspecified)	-9.5
CC(=O)O[C@H]1CC[C@H]2[C@@H]3CCc4cc(O)ccc4[C@H]3CC[C@]12C	-5.6
Cc1nc2c(Cl)cc(Cl)cc2c2nc(N)nn12	-92.3*
CC1CCN(C(=O)CCNc2c(-c3cccc(F)c3)nc3cnccn23)CC1	176.5
O=C(NCC1CC(=O)N(C2CC2)C1)c1cccc2c1NCCC2 (stereo unspecified)	2.5
O=C(N1CCOCC1)[C@@]12CCCN(Cc3cccs3)C[C@@H]1CN(c1ncccn1)C2	-0.4
O=C(CCc1ccccc1)Nc1cccc2nonc12	12.7
O=C(O)C1CC(N2CCOCC2)CCN1C(=O)Cc1ccsc1 (stereo unspecified)	-4.4
COc1ccc2c(c1)CCC1C2CCC2(C)C(=O)CCC12 (stereo unspecified)	-14.2

Screens from PubChem BioAssay.
